Laboratory results from PubChem BioAssay AID602143 (Vanderbilt Specialized Chemistry Center, 2011).
Values without a mark were called inactive. The source made the active and inactive calls. No stated cut-off is given here; in the data, active means remaining activity below about 50%; inactive means the rest.

What follows are molecules tested against Phospholipase D2 (Homo sapiens) (UniProt O14939) (assay: PLD2 inhibitors in cells, cell-based, HEK293, single concentration (AID 602143;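 further: tested at 200 nM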)). Details: HEK293 cellular PLD2 activity, percent of control; active compounds read low.
Sequence of Phospholipase D2 (Homo sapiens) (O14939 whole entry, looked up): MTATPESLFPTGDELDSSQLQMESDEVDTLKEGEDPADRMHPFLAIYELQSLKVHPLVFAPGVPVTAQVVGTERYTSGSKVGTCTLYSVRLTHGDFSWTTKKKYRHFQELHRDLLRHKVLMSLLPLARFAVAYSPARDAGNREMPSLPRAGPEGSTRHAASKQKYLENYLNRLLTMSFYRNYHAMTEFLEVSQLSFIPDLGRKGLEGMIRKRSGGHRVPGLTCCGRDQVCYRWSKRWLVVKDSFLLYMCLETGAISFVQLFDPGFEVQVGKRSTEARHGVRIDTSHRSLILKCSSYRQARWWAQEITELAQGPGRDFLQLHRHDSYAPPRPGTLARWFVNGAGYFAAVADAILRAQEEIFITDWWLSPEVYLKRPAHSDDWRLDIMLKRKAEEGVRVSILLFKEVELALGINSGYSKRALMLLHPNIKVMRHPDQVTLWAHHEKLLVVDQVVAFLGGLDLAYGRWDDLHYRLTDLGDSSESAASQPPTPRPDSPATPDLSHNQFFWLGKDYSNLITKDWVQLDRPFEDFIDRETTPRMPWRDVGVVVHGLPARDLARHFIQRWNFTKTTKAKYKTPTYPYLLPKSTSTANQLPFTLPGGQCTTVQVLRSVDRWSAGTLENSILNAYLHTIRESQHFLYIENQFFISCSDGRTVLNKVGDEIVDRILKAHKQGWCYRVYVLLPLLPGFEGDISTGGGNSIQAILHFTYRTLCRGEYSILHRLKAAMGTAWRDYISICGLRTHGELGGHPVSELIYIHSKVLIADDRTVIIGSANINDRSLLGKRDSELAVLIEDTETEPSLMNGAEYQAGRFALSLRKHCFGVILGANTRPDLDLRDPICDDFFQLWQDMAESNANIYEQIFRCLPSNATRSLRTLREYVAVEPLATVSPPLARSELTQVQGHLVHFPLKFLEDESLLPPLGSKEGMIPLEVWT
Sequence of Phospholipase D2 (Homo sapiens) (O14939 whole entry, looked up): as above

| Compound | remaining activity |
| --- | --- |
| C[C@@H](CN1CCC(n2c(=O)[nH]c3ccccc32)CC1)NC(=O)CCc1ccc(F)cc1 | 48.9% (active) |
| CC1(C)[C@H]2CC[C@]1(CS(=O)(=O)NCCN1CCC(n3c(=O)[nH]c4ccccc43)CC1)C(=O)C2 | 72.8% |
| COc1cccc(N2CCN(CCNC(=O)c3ccc4ccccc4c3)CC2)c1 | 77.4% |
| O=c1[nH]c2ccccc2n1C1CCN(CCNS(=O)(=O)c2ccc(Cl)cc2)CC1 | 115% |
| CC(C)C(=O)N[C@@H](C)CN1CCC(n2c(=O)[nH]c3ccccc32)CC1 | 106% |
| O=C(NCCN1CC=C(n2nnc3cc(C(F)(F)F)ccc32)CC1)c1cnc2ccccc2c1 | 114% |
| CS(=O)(=O)N1CC2(CCN(CCNC(=O)c3ccc4ccccc4c3)CC2)c2ccccc21 | 84.2% |
| Cc1cccc(NC(=O)NCCN2CCC(n3c(=O)[nH]c4ccccc43)CC2)c1 | 111% |
| O=C(NCCN1CCC(n2nnc3ccccc32)CC1)c1ccc2ccccc2c1 | 0.808% (active) |
| C[C@@H](CN1CCC(n2c(=O)[nH]c3cc(Br)ccc32)CC1)NC(=O)c1ccc(F)cc1 | 80.4% |
| O=C(NCCN1CCC(n2c(=O)[nH]c3ccccc32)CC1)N1c2ccccc2Sc2ccccc21 | 111% |
| O=C(NCCN1CCC(n2c(=O)[nH]c3ccccc32)CC1)C1CCc2ccccc2C1 (stereo not given) | 103% |
| O=C(NCCN1CCC(n2c(=O)[nH]c3ccccc32)CC1)c1ccc2ccc3c4c2c1CC=C4CC=C3 | 79.2% |
| O=C(NCCN1CCC(C(=O)NCCCN2CCOCC2)CC1)c1ccc2ccccc2c1 | 125% |
| C[C@@H](CN1CCC(n2c(=O)[nH]c3ccccc32)CC1)NC(=O)c1ccco1 | 97.1% |
| O=C(N[C@@H](Cc1ccccc1)CN1CCC(n2c(=O)[nH]c3ccccc32)CC1)c1ccc(F)c(F)c1 | 124% |
| O=C(NCCN1CCC(n2c(=O)[nH]c3ccccc32)CC1)C1(c2ccccc2)CCC1 | 86.3% |
| Nc1ccc(C(=O)NCCN2CCC(n3c(=O)[nH]c4ccccc43)CC2)c(F)c1 | 60.4% |
| COc1cccc(N2CCN(CCNC(=O)c3ccc(F)cc3)CC2)c1 | 100% |
| O=C(NCCN1CCC(n2c(=O)[nH]c3ccc(F)cc32)CC1)c1ccc(Cl)c(Cl)c1 | 0% (active) |

| Compound | remaining activity |
| --- | --- |
| Cn1c(C2CCN(CCN)CC2)nc2ccccc21 (tested in a mixture with another compound) | 117% |
| O=C(NCCN1CCC(n2c(=O)[nH]c3ccccc32)CC1)c1cnccn1 | 139% |
| C[C@@H](CN1CCC2(CC1)CCN(C)C2=O)NC(=O)c1ccc2ccccc2c1 | 135% |
| O=C(NCCN1CCC(n2c(=O)[nH]c3ccccc32)CC1)c1cc2ccccc2c2c1ccc1ccccc12 | 76.6% |
| O=C1c2ccccc2C(=O)N1CCN1CCC(n2c(=O)[nH]c3ccccc32)CC1 | 87.7% |
| O=C(c1ccc2ccccc2c1)N1CCC(n2c(=O)[nH]c3cc(Cl)ccc32)CC1 | 77.7% |
| C[C@H](CN1CCC2(CC1)CNc1ccccc12)NC(=O)c1cnc2ccccc2c1 | 104% |
| O=C(NCCN1CCC(n2c(=O)[nH]c3ccccc32)CC1)C1CCCCCCCCCC1 | 81.3% |
| Nc1ccc(C(=O)NCCN2CCC(n3c(=O)[nH]c4ccccc43)CC2)cc1OC(F)(F)F | 76.5% |
| C[C@@H](CN1CC=C(n2c(=O)[nH]c3ccccc32)CC1)NC(=O)c1ccc2ccccc2c1 | 15.3% (active) |
| C[C@@H](CN1CCC(n2c(=O)[nH]c3ccccc32)CC1)NC(=O)c1cc2cc(F)ccc2[nH]1 | 0.758% (active) |
| Cn1c(C2CCN(CC3(N)CCCC3)CC2)nc2ccccc21 (tested in a mixture with another compound) | 118% |
| O=C(NCCN1CCC(c2nc3ccccc3[nH]2)CC1)c1cnc2ccccc2c1 | 80.6% |
| C[C@H](CN1CCC2(CC1)CNc1ccccc12)NC(=O)c1ccc2ccccc2c1 | 53.8% |
| O=c1[nH]c2ccccc2n1C1CCN(CCNS(=O)(=O)c2cc(Cl)ccc2Cl)CC1 | 68.8% |
| O=C(NCCN1CCC(n2c(=O)[nH]c3ccccc32)CC1)c1ccc2c(ccc3ccc4ccccc4c32)c1 | 96.7% |
| Cc1ccc(NC(=S)NCCN2CCC(n3c(=O)[nH]c4ccccc43)CC2)cc1 | 146% |
| CC(C)[C@@H](CN1CCC(n2c(=O)[nH]c3ccccc32)CC1)NC(=O)c1cc2cc(F)ccc2[nH]1 | 79.5% |
| CC(C(=O)NCCN1CCN(c2ccncc2)CC1)(c1ccccc1)c1ccccc1 | 110% |
| O=C(NCCN1CCN(c2ccncc2)CC1)c1cc2cc(F)ccc2[nH]1 | 65.5% |
